Screening results deposited in PubChem by National Center for Advancing Translational Sciences (NCATS).
Gal4-VP16 FLuc: counter-screen for ROR gamma inhibitors: Gal4-VP16 reporter. Drosophila S2 Gal4-VP16 UAS-luciferase, luminescence, 20 h. Potency, µM (top dose mostly 53.6 µM), for the others: at the top dose activity, negative = inhibition, actives largely listed as inhibitors. 310,000 tested, 3.5% active. AID 2546;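 note: Gal4-VP16 expression switched on by copper sulfate through the metallothionein promoter; % is set by controls: 0 for no effect and ±100 for the full control effect; nearly all actives have a fitted effect of over 50% in size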
GLP1R ag: agonists of human GLP-1 receptor | HEK293 GLP-1R CRE-luciferase, luminescence, 4-6 h; cells express a hypersensitive GLP-1R form | Potency, µM (doses to about 45.6 µM), without a hit: top-dose activation, hits mostly activators | 380,000 tested, 0.007% active | AID 624172; note: % of control where 0% means no effect
RORg inh: inhibitors of mouse ROR gamma transcriptional activity. 310,000 tested, 5.4% active. P51450. Drosophila S2 Gal4-RORgamma UAS-luciferase reporter, 20 h. Potency, µM (series often up to 53.6 µM), without a hit: top-dose activity change, negative = inhibition, actives largely listed as inhibitors; note: % is set by controls: 0 for no effect and ±100 for the full control effect; nearly all actives have a fitted effect of over 60% in size
Target sequence (P51450 whole entry, looked up, the tested form may be a part): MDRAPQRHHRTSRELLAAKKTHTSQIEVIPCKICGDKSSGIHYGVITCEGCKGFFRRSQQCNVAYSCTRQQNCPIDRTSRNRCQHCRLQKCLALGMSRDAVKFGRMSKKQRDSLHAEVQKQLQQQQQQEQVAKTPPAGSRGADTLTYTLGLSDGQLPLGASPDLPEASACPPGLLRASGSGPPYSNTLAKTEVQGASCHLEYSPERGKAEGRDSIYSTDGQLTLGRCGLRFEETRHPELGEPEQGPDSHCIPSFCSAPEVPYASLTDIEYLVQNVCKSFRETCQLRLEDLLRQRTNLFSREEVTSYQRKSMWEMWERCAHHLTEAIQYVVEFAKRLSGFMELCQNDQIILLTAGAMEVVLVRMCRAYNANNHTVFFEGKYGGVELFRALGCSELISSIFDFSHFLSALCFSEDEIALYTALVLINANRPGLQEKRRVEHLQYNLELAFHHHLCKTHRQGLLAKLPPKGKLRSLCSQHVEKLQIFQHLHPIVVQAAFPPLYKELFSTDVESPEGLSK
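Compounds are pin-transferred onto Drosophila Schneider cells expressing a copper-inducible Gal4–ROR gamma transactivation domain fusion. After 1 hr, copper sulfate is added to 700 uM final; luciferase is read 20 hr later.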
GLP1R cytotox: cytotoxic in the GLP-1 receptor inverse agonist counter-screen. HEK293 cAMP-luciferase reporter cells, luminescence, 24 h. Potency, µM (series often up to 38.3 µM), inactives show top-dose activity change, negative = inhibition, usual class: inhibitors. 410,000 tested, 0.13% active;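 note: loss of luciferase light is scored as toxicity; % is set by controls: 0 for no effect and ±100 for the full control effect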
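To flag toxic compounds, the library was rerun on cells for 24 hr at 37 deg C and 5% CO2. Viability-linked luminescence was captured 12 min after adding luciferase detection reagent.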
GLP-1R inv ag: acts as inverse agonist at human GLP-1 receptor | 410,000 tested, 1.6% active | P43220 | HEK293 GLP-1R CRE-luciferase, luminescence, 24 h; GLP-1R form is constitutively active | AID 624417 | Potency, µM (titrated, usually from 38.3 µM), inactives show top-dose activity change, negative = inhibition, most hits filed as inhibitors; note: % is set by controls: 0 for no effect and ±100 for the full control effect; nearly all actives have a fitted effect of over 55% in size
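qHTS in 1536-well format: reporter HEK293 cells expressing constitutive GLP-1R activity in DMEM + 10% Nu serum, 24 hr with compounds at 37 deg C, luminescence read after 12 min with detection reagent.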
An asterisk follows results filed as active; ? = inconclusive; · = not tested or not shown; [ ] = another dose, or the depositor's remark. Only some compounds are listed: those with a hit (about 5.9% of all), similar ones and a draw of the others. Calls come from the whole dose curve; as a rule, active = well fitted curve in the direction sought with a large enough effect; inconclusive = small, poorly fitted or top-dose-only effect, or another doubt; inactive = no such curve, though single readings can be large; an effect the other way counts as inactive or inconclusive. Potency is the fitted concentration of half-maximal effect.

SMILES	Gal4-VP16 FLuc	GLP1R ag	RORg inh	GLP1R cytotox	GLP-1R inv ag
CCOC(=O)CN[C@@H](C(=O)N1CC[C@H]1C(=O)NCc1ccc(/C(N)=N/O)cc1)C1CCCCC1	·	-0.7%	·	·	·
O=C(Nc1cccc(Cl)c1)C1CCCCC1	·	17.4%	·	6.0%	3.1%
CCN(CC)c1ccc(/C=N/NC(=S)NCc2ccccc2)cc1	3.98µM*	7.2%	1.26µM*	-16.1%	-37.7%
O=C1c2ccccc2C(=O)C1c1ccncc1	11.2µM*	-30.1%	?	-9.1%	?
COC(=O)c1ccc(NC(=S)NCCc2ccc(OC)cc2)cc1	?	7.1%	7.94µM*	3.5%	?
COc1ccc(N2Cc3cccc(C(=O)Nc4ccc(Cl)cc4)c3C2=O)cc1	·	-1.7%	·	2.0%	-15.9%
CC(C)(C)NC(=O)C(c1ccncc1)N(C(=O)Cn1nnc(-c2ccc(F)cc2)n1)c1ccccc1F (configuration not stated)	-26.9%	0.6%	12.6µM*	-17.4%	-19.7%
COCC(=O)N(CCc1ccc(OC)cc1)Cc1nc2ccccc2c(=O)[nH]1	7.08µM*	-9.4%	5.01µM*	-18.2%	0.7%
Cc1ccc(NC(=S)Nc2ccc(C(C)C)cc2)cc1S(=O)(=O)N1CCCCCC1	4.47µM*	-12.7%	3.16µM*	?	?
Cc1ccc(OCCCc2c(C)n[nH]c2C)cc1	?	15.5%	11.2µM*	6.2%	5.5%
O=C(NNC1=C(C(=O)C(F)(F)F)CCC1)c1ccc(Br)cc1	?	2.9%	?	-16.9%	-18.5%
CC(=O)Nc1ccc(N=Nc2c(C)[nH]n(C(N)=S)c2=O)cc1	-0.1%	-3.7%	3.98µM*	-16.4%	18.6%
COc1ccc(-c2n[nH]c(C)c2-c2cscn2)c(O)c1	-26.4%	0.9%	?	-3.4%	-11.6%
COc1cc(/C=N/NC(=O)/C(=C/c2ccccc2)CCO)ccc1O	0.6%	1.6%	13.1%	13.7%	18.2%
C/C(=C(/CCOC(=O)c1ccccc1)SS/C(CCOC(=O)c1ccccc1)=C(\C)N(C=O)Cc1cnc(C)nc1N)N(C=O)Cc1cnc(C)nc1N	·	-3.7%	·	·	·
Cc1[nH]c2ccccc2c1C1=NNC(=Nc2ccc(F)cc2)SC1	-19.8%	-1.7%	14.4%	?	11.2µM*
O=C(NC(=S)Nc1ccc(N2CCCCC2)cc1)c1ccco1	20µM*	-4.9%	7.08µM*	-27.1%	0.0%
Cn1cc(CN(C(=O)Nc2ccc(Cl)c(Cl)c2)C2CCCCC2)c2ccccc21	·	-1.4%	·	2.2%	19.9%
CCOC(=O)c1cc(-c2ccccc2)n(CC(=O)N(C)c2ccc(OC)cc2)c1C	·	·	·	-2.1%	?
CC(=O)Nc1ccc(C2C(=O)c3ccccc3C2=O)cc1	-2.3%	0.0%	0.5%	3.9%	33.4%
O=C(Nc1ccccc1)O/N=C/c1ccc(F)cc1	?	2.0%	10µM*	1.8%	-6.7%
CCn1c(CSc2nc3ccccc3s2)nc2ccccc21	?	17.5%	10µM*	?	0.0%
C=CCOC(=O)N[C@H](c1cccc(C(F)(F)F)c1)C(C(C)=O)C(C)=O	6.4%	·	-8.1%	·	·
O=C(N[C@@H](Cc1ccccc1)C(=O)OCc1ccccc1)c1nc[nH]c1C(=O)N1CCc2ccccc2C1	?	9.0%	12.6µM*	20.7%	-0.4%
Cc1sc2ncnc(NC3CCN(Cc4ccccc4)CC3)c2c1C	15.8µM*	8.8%	?	-25.1%	?
SMILES	Gal4-VP16 FLuc	GLP1R ag	RORg inh	GLP1R cytotox	GLP-1R inv ag
Cc1c(C(=O)Nc2nccs2)sc2nc(-c3cccs3)cc(C(F)(F)F)c12	3.16µM*	-12.3%	0.794µM*	-2.6%	-8.8%
COc1ccc(-c2ccc(C(=O)Nc3cccc(C(F)(F)F)c3)c3occc23)c(C)c1	·	-0.6%	·	-5.1%	4.47µM*
COc1ccc(CN(C)CC2CCCN(CCc3ccc(F)cc3)C2)cc1OC (configuration not stated)	-6.3%	4.1%	-16.0%	-19.9%	11.2µM*
CCc1ccc(-c2nc(CN3CCC(C(=O)NCCN(CC)c4ccccc4)CC3)c(C)o2)cc1	-5.4%	-0.6%	-2.1%	-18.1%	?
CC[C@H](CO)Nc1nc(Nc2cccc(Cl)c2)c2ncn(C(C)C)c2n1	3.16µM*	-15.6%	?	?	?
CC1CCN(S(=O)(=O)c2ccc(C(=O)Nc3nnc(-c4ccccn4)o3)cc2)CC1	-14.2%	0.3%	-0.6%	-13.4%	-10.5%
CCOC(=O)N1CCN(S(=O)(=O)c2ccc(C(=O)NNc3nc4c(C)cc(C)cc4s3)cc2)CC1	20µM*	0.3%	14.1µM*	-15.2%	?
CCCCc1nc2ccn(CC(=O)N(C)C)c(=O)c2n1Cc1ccc(-c2ccccc2-c2nn[nH]n2)cc1	-5.3%	·	33.5%	·	·
OC(COCC1COc2ccccc2O1)CN1CCc2ccccc2C1 (configuration not stated)	-1.9%	-3.9%	33.6%	-15.1%	10µM*
Brc1ccc(CNc2ccc3ncccc3c2)cc1	7.08µM*	4.7%	?	-16.6%	-9.2%
CCCCC(=O)N(Cc1ccc2c(c1)OCO2)Cc1nc2ccccc2c(=O)[nH]1	-21.9%	9.9%	11.2µM*	-3.4%	-21.9%
COc1ccc([C@H]2c3cc(OC)c(OC)cc3C[C@@H](C)[C@@H]2C)cc1OC	1.4%	·	3.7%	·	·
Cc1cc(F)ccc1NC(=O)CCc1c(C)nn(-c2ccc(N3CCCCC3)nn2)c1C	0.8%	3.0%	8.91µM*	-8.4%	-0.1%
Cc1cccc(CS(=O)(=O)c2ncc(Cl)c(C(=O)Nc3nnc(C(C)C)s3)n2)c1	?	-8.4%	0.0224µM*	?	?
COc1ccc(NC(=S)N/N=C/c2cccn2Cc2ccc(F)cc2)cc1	-11.7%	0.1%	18.5%	-18.6%	-10.1%
O=C(CCSc1nc2ccccc2s1)N/N=C/c1c(O)ccc2ccccc12	1µM*	-3.3%	1.41µM*	9.0%	?
CCCC[C@@H](C)/C=C(C)/C=C(\C)C(=O)NC1=C[C@@](O)(/C=C/C=C/C=C/C(=O)NC2=C(O)CCC2=O)[C@@H]2O[C@@H]2C1=O	1.26µM*	·	0.447µM*	·	·
CN1C2C=C3C(C#N)=C(N)C(C#N)(C#N)C(c4ccc(Br)cc4)C3C1CC2 (configuration not stated)	-5.4%	-9.4%	?	-20.0%	-7.9%
CC(C)(C)n1nnnc1C(c1cccs1)N(Cc1ccc(Cl)cc1)CC1CCCO1 (configuration not stated)	?	1.4%	?	-3.2%	5.01µM*
C/C=C(\C)[C@H](O)C[Si](C)(C)c1ccccc1	-0.6%	·	-15.3%	·	·
COc1cccc(-c2coc3ccc(Br)cc3c2=O)c1	-13.8%	·	-28.1%	·	·
CC(=O)Nc1ccc(SCC(c2ccccc2)N2CCN(CC(C)C)CCC2=O)cc1 (configuration not stated)	26.6%	·	?	·	·
CN(C)c1ccc(C=NNC(=O)c2cccnc2)cc1	·	3.2%	·	-18.8%	-0.1%
CCn1nc(C)cc1C(=O)N1CCc2c([nH]c3ccccc23)C1c1cc(F)ccc1F (configuration not stated)	-22.9%	16.7%	25.5%	-21.9%	10µM*
